Whole data set: some 33,000 sequences, median “E-score (-0.5 to 0.5)” near -0.0034, cut for the highest 2% near 0.25. The list comes from a sample in which the highest values are over-represented; it also holds similar and randomly drawn sequences.
target: T1, Yap3 (UniProt P38749); assay: PBM E-score (8-mer binding enrichment) (E-score (-0.5 to 0.5)); higher = stronger / more preferred TF binding; conditions: protein concentration: 100 nM; construct: GST-full length
T1 sequence: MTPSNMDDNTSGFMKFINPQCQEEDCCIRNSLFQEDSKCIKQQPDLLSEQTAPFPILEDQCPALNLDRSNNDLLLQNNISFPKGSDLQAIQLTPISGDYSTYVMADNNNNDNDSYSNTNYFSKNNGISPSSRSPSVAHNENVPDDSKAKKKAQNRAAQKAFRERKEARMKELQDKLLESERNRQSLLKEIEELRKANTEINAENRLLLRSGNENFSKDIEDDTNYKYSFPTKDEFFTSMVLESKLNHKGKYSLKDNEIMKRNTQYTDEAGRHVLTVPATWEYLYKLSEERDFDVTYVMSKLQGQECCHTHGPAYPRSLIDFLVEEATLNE
Experimental: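 Universal 'all 10-mer' protein binding microarrays (Agilent AMADID 015681) probed with GST-tagged S. cerevisiae TFs (full-length or DBD) made by in vitro transcription/translation (PURExpress), about 100-200 nM. Bound TF was detected with fluorescent anti-GST. Each ungapped 8-mer (which stands for itself and its reverse complement) is scored by the PBM enrichment score (E-score), a modified Wilcoxon-Mann-Whitney statistic from -0.5 to +0.5, computed with the Universal PBM Analysis Suite. Scale: above 0.35 generally sequence-specific binding.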

Sequence	PBM E-score
GCACTATA	0.0864
GGCATCGA	-0.125
GACGCTGC	-0.0366
ATGGGAGG	-0.0823
AAGAAAAT	0.273
ACCTATTA	0.11
AACTAGAT	0.0716
ACGCACCC	-0.243
AAAAACTA	0.256
AATTATCG	0.267
ATTACGGG	0.0809
CCCCAACA	-0.111
ACACATAG	-0.0796
GGTCCACC	-0.329
GTATGATA	0.282
TAGGAGAA	-0.178
TCGTCGAA	0.0355
AAACTAAC	0.232
TTAAAGAA	0.19
ACCATGCG	0.0314
GTCCCGGA	-0.103
AAAATTAT	0.257
AAACGGAA	0.263
CCTATAAC	-0.0793
AATTAGTA	0.369

Sequence	PBM E-score
AGTAAGTA	0.221
GCGATTTA	0.0749
CCTAATCC	0.0254
TAAAAAAA	0.0893
ACCAAGAC	0.175
TGAACAAA	0.248
CTCCCTCA	-0.122
AGGTTACA	-0.0016
ATTAGTGG	0.243
AGTTAGTA	0.195
ATAATAAG	0.194
GATACAAA	0.162
CTATATAA	0.121
CAAATATG	0.131
CAGAAACC	0.0742
AATCGACC	-0.00549
TTTACAAA	0.262
GGGATCGA	-0.124
CGTGGATA	-0.0137
CGCGTGGA	-0.183
AGAACAAG	0.205
GTACATTA	0.0635
CTTATTTC	0.251
CGGATGAA	0.265
CAATATTG	0.213

Sequence	PBM E-score
AAATTAAT	0.229
CAAGGATG	-0.0177
GGTTTTCA	0.0332
GATTCACA	0.00517
ACCCTGTA	0.00489
ATATATAA	0.295
AATTTCCA	0.267
GCGTATTA	0.148
AATATGTG	0.273
ATGATTTA	0.202
ACAATATA	0.302
ATTGTTTA	0.0804
GACAACAC	0.00619
CGACGTAA	0.19
ACATTGCC	-0.0211
ATATAAAA	0.249
CCTTTATA	0.0052
TATGCGAA	0.0891
ATAGAGAT	0.166
ATGCGCAC	0.0993
ATATATTA	0.32
AGTATATA	0.364
AATAATTC	0.263
ATATTTTA	0.273
CTTATAAA	0.187

Sequence	PBM E-score
AGTAAACT	0.0322
CAGTGAAC	0.161
CGCTGTCA	-0.151
AGACTGTC	-0.163
ATCCAAAG	0.165
CGTATCGC	0.0192
TATTACGA	0.326
TAATCCAA	0.24
TATTTCAA	0.235
AGTATGTG	0.203
ATGCTACC	0.0357
ACCCATCT	0.0208
GGACGTCA	-0.0403
AGAACGCG	0.14
ACATTACA	0.131
TAGCGGAA	-0.00131
ATTACGCG	0.311
AATTTACC	0.145
CTCGACGC	0.0226
AGTTAATC	0.0976
ATTTATTA	0.277
CTACGTAA	0.135
GAAGAACA	0.225
CTGACTAC	-0.0607
TAACGATA	0.261

Sequence	PBM E-score
GTCGCGAA	-0.0136
CGAGTTGA	0.0975
ACATTTTA	0.259
AGTAATTG	0.164
ACGCTATC	0.109
AAAAATAT	0.342
GGGCCACC	-0.256
TCCGCAAA	0.0357
AATGCGAC	0.106
GTATATAA	0.217
TGTATAAA	0.211
AAAAATAA	0.25
AAATATGT	0.286
CAGCCTAA	-0.12
ATAATGTC	0.195
ATCGCTGG	-0.223
CGATGGCC	-0.0485
CCTAATAC	0.122
ATGAAAAA	0.278
ACTAGCAT	-0.0172
CCAGTGGC	-0.168
TTAGTAAA	0.295
GACAGCTA	-0.119
AGAGAATA	0.208
CCTCAGGA	-0.184

Sequence	PBM E-score
AGTGAAGG	0.0123
CCCGCCCC	0.022
GTAGGGAA	0.0975
AACTAGCT	-0.0564
CGGAGCTA	-0.142
ATTATAAT	0.319
ACGAACCA	0.266
AAATTATG	0.208
AGAAGGCA	-0.115
ATTTTATC	0.235
CAGTAATC	0.0876
GTGACTCA	0.0409
CTGTGATA	-0.106
AATAAAAT	0.239
GTATAGTA	0.143
CTCGGTAA	0.053
TACGCTGA	0.156
TCAGTAGA	0.0364
CGAATTTA	0.136
CTTATCTC	0.0941
TATAGATA	0.0759
CATAAGAA	0.21
ACAAGCGC	0.0537
AGTATTAG	0.327
CCAGCAGA	-0.17

Sequence	PBM E-score
ACTTTATA	0.259
ATATAGAC	0.123
AATTGGGC	0.0215
CAAACTCC	-0.0365
AGAGAACA	0.206
AAGAGCCG	-0.0966
CCGCTCGC	-0.178
CCGGCCAG	-0.181
TTCAAAAA	0.0865
GATATTAA	0.212
CGTCGCGA	0.141
ATTGCTCA	-0.00161
ACTAATAC	0.288
AACGGAAT	0.262
AATTTGAT	0.0887
AGAGAAAA	0.0508
GATTTGGA	-0.0207
AAGCCTTC	-0.0737
ATTTAGTG	0.204
ATAATTTG	0.294
ACAGAGGA	-0.00698
CATAATTC	0.23

— the supplement of paper PMC3334620
